For some of these results: Potency and affinity values are given separately. The source made the active and inactive calls.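 Rule for the calls, unless noted: active = primary screen active and over 50% activation in each of two duplicate runs; inactive = the rest.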
Key:
[1] = tested on: TRPC4 beta (transient receptor potential cation channel C4), mouse; assay: TRPC4 cation channel opening, retest – cell-based, Fluo4 calcium, HEK293 TRPC4beta/mu-opioid, duplicates, 10 µM, confirmation (AID 2426;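 active = fluorescence ratio normalized to control raised more than 50% in primary screen plus both repeat runs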;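 for activation: percent rise of integrated ratio over buffer wells lacking compound which define 0%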); conditions: Fluo4 calcium fluorescence, at 10 µM; active compounds read high
[2] = tested on: transient receptor potential cation channel C4 beta (TRPC4), mouse; assay: TRPC4 cation channel opening, second retest – cell-based, second round, Fluo4, HEK293 TRPC4beta/mu-opioid, 1 µM, confirmation (AID 2461); conditions: Fluo4 calcium fluorescence, at 1 µM; active compounds read high;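 for activation: 0% = wells without test compound as baseline of integrated fluorescence ratio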
[3] = tested on: TRPC4 (transient receptor potential cation channel C4 beta), mouse; assay: potentiation of DAMGO EC20 TRPC4 response – cell-based, second round, Fluo-4, HEK293 TRPC4beta/mu-opioid, 1 µM, confirmation (AID 2554;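 active = primary screen hit whose fluorescence ratio, in both repeats, exceeds the weak agonist control mean by 3 SD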); conditions: DAMGO EC20, Fluo-4 calcium flux, at 1 µM; active compounds read high
[4] = tested on: TRPC4 beta (transient receptor potential cation channel C4), mouse; assay: potentiation of DAMGO EC20 TRPC4 response – cell-based, Fluo-4, HEK293 TRPC4beta/mu-opioid, confirmation (AID 2555;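 active = primary screen hit whose calcium fluorescence ratio, in both repeats, exceeds the weak agonist control mean by 3 SD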); conditions: DAMGO EC20, Fluo-4 calcium flux, at 10 µM; active compounds read high
[5] = molecular target: Short transient receptor potential channel 4 (Mus musculus) (UniProt Q9QUQ5); assay: blockers of DAMGO-evoked TRPC4 calcium flux – cell-based, Fluo4, HEK293 TRPC4beta/mu-opioid, confirmation (AID 2636;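 active = calcium signal cut by more than 3 SD below the full-agonist control yet still positive, in both repeats and the earlier primary screen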); conditions: at 10 µM; active compounds read high
Sequence of Short transient receptor potential channel 4 (Mus musculus) (Q9QUQ5 whole entry, looked up): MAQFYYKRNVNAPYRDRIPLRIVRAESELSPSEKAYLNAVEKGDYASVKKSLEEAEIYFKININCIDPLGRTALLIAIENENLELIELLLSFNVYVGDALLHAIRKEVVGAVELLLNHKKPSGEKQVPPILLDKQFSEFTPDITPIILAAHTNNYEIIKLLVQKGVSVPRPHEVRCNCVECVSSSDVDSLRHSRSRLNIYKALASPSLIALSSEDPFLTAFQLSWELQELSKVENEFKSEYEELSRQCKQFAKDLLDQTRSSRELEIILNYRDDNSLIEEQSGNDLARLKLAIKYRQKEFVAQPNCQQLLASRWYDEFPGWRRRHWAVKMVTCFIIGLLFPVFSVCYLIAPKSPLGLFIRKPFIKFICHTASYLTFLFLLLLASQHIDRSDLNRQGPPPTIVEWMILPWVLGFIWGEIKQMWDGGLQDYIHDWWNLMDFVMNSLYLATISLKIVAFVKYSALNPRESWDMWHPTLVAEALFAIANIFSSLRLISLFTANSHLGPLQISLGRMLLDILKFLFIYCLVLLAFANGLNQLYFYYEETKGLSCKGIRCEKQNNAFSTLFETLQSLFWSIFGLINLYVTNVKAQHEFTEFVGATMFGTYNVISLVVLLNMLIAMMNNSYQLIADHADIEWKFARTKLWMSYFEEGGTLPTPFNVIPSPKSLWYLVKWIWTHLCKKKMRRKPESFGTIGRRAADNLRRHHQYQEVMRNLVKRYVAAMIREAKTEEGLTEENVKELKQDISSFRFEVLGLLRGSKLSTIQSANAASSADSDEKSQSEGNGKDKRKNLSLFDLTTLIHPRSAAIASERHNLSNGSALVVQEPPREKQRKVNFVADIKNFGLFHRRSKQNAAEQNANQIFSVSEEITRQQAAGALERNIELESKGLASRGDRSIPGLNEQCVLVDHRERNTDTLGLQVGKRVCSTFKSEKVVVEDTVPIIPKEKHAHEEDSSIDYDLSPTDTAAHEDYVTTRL

[6] = molecular target: Short transient receptor potential channel 4 (Mus musculus) (UniProt Q9QUQ5); assay: blockers of DAMGO-evoked TRPC4 calcium flux – cell-based, second round, Fluo4, HEK293 TRPC4beta/mu-opioid, 1 µM, confirmation (AID 2637;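 active = calcium signal ratio cut to more than 3 SD under the fully stimulated control mean yet still positive, in both repeats and the primary screen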); conditions: at 1 µM; active compounds read high
[7] = molecular target: Short transient receptor potential channel 4 (Mus musculus) (UniProt Q9QUQ5); assay: potentiation of DAMGO-evoked TRPC4 calcium signal – cell-based, HEK293 TRPC4/mu-opioid, Fluo-4 calcium, EC20 DAMGO, dose response (AID 434941;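 active = earlier screen potentiator hit that boosts the TRPC4 ion channel at some dose, with a dose response; inactive = no potentiation, no dose response, or not a prior hit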;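 note: calcium entry triggered by an EC20 dose of DAMGO at the co-expressed mu-opioid receptor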)
[8] = molecular target: Short transient receptor potential channel 4 (Mus musculus) (UniProt Q9QUQ5); assay: block of DAMGO-driven TRPC4 calcium entry – cell-based, HEK293 TRPC4/mu-opioid, Fluo-4 calcium, dose response (AID 434942;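 active = primary screen inhibitor hit that blocks the TRPC4 channel at some tested dose, yielding a dose curve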)
[9] = molecular target: Short transient receptor potential channel 6 (Mus musculus) (UniProt Q61143); assay: TRPC6 blockade by TRPC4 inhibitor hits – cell-based, HEK293, membrane potential dye, duplicate, selectivity assay for TRPC4 inhibitor project, confirmation (AID 434948;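 active = active in primary screen and both duplicates, each dropping signal beyond three positive-control SD with fluorescence still positive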); conditions: HEK293 TRPC6, membrane potential dye fluorescence, at 10 µM, stimulated with maximal-effect acetylcholine; active compounds read high
Sequence of Short transient receptor potential channel 6 (Mus musculus) (Q61143 whole entry, looked up): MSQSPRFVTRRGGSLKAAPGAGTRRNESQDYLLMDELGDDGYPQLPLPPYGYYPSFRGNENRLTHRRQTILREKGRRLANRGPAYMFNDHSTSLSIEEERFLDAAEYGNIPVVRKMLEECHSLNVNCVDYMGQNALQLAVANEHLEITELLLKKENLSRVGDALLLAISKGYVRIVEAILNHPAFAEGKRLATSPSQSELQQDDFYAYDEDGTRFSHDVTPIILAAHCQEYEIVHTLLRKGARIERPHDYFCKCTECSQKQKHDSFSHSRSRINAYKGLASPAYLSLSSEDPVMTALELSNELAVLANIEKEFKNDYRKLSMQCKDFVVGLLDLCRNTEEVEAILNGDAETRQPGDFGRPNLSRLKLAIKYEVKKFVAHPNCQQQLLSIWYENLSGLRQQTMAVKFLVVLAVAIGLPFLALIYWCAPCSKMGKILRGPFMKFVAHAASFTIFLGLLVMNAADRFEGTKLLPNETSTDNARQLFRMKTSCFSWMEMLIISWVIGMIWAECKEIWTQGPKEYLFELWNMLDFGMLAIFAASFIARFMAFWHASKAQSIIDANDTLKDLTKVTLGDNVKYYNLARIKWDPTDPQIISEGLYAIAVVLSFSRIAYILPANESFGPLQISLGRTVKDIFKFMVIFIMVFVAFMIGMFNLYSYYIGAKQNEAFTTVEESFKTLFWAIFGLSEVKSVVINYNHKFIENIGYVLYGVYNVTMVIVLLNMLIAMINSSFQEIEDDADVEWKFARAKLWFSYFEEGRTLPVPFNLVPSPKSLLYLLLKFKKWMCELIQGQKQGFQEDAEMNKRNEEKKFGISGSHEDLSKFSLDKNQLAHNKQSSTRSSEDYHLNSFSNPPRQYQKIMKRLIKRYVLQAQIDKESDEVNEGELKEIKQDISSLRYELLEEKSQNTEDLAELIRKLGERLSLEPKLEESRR

[10] = molecular target: Short transient receptor potential channel 6 (Mus musculus) (UniProt Q61143); assay: TRPC6 opening by TRPC4 activator hits – cell-based, HEK293, membrane potential dye, duplicate, selectivity assay for TRPC4 activator project, confirmation (AID 434950;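 active = membrane potential signal rise above negative control mean plus 3 SD in both duplicates, also active in the earlier TRPC4 screen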;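 for activation: 0% = buffer only wells and 100% = acetylcholine maximal-effect wells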); conditions: HEK293 TRPC6, membrane potential fluorescence, at 10 µM; activation: active compounds read high; outcome: activation
[11] = molecular target: Short transient receptor potential channel 6 (Mus musculus) (UniProt Q61143); assay: positive modulators of mouse TRPC6 channel – HEK293 cells, membrane potential dye, duplicate, selectivity assay for TRPC4 potentiator project, confirmation (AID 434952;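 active = compound raising the membrane signal above positive-control mean plus 3 SD in both repeats, and a primary screen hit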); conditions: HEK293 TRPC6, membrane potential dye fluorescence, at 10 µM, maximal acetylcholine added after compound; active compounds read high
[12] = molecular target: Short transient receptor potential channel 4 (Mus musculus) (UniProt Q9QUQ5); assay: calcium flux activators in TRPC4/5HT1a cells, counter-screen for TRPC4 activator project, cell-based, second counter screen, HEK293 TRPC4/5HT1a, Fluo-4 (AID 434977;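 active = calcium signal rise above buffer-control mean plus 5 SD in both duplicates, and also a hit in the primary screen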;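 for activation: plate controls were assay buffer for no effect and maximal serotonin response for full effect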); conditions: Fluo-4 calcium flux, at 10 µM; active compounds read high
[13] = serotonin-gated TRPC4 signal block – cell-based, second counter screen, HEK293 TRPC4/5HT1a, Fluo-4, counter-screen for TRPC4 inhibitor project, confirmation (AID 434978;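 active = primary screen active whose calcium signal fell more than 3 SD beyond the full-serotonin control mean in both duplicate plates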;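 note: serotonin given first at submaximal then at maximal dose after compound preincubation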); conditions: Fluo-4 calcium flux, at 10 µM, serotonin added to trigger calcium flux; active compounds read high
[14] = tested on: TRPC4 (mouse), co-expressed with 5HT1a in HEK293; assay: enhancement of serotonin-evoked TRPC4 response – cell-based, second counter screen, HEK293 TRPC4/5HT1a, Fluo-4, counter-screen for TRPC4 potentiator project, confirmation (AID 434979;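 active = signal rise over 3 SD above mean of control wells given weak agonist, in both repeats and first screen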); conditions: Fluo-4 calcium flux, at 10 µM, serotonin added at its EC20 dose; active compounds read high
[15] = nonspecific calcium rise without TRPC4 – cell-based, HEK293 mu-opioid receptor line, counter-screen for TRPC4 activator project, confirmation (AID 449723;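 active = hit in primary screen, with calcium signal over 5 SD above buffer well mean in both duplicates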;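 note: counter screen cells carry the mu-opioid receptor alone and lack TRPC4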); conditions: HEK293 mu-opioid cells, Fluo-4 calcium fluorescence, at 10 µM; active compounds read high
[16] = nonspecific potentiation of DAMGO calcium response – cell-based, HEK293 mu-opioid receptor line, counter-screen for TRPC4 allosteric potentiator project, confirmation (AID 449724;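 active = calcium signal rise more than 3 SD above the low-dose agonist control mean, in both duplicate plates and the primary screen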); conditions: HEK293 mu-opioid receptor cells, Fluo-4 calcium flux, at 10 µM, compound added before EC20 DAMGO stimulus; active compounds read high

O=C(CCc1ccccc1)NNC(=S)NC(=O)c1ccc(Cl)cc1
inactive: outcome [2] | outcome [3] | outcome [4] | outcome [5] | outcome [6] | outcome [7] | outcome [8] | outcome [9] | outcome [11] | outcome [13] | outcome [14] | outcome [16]
active: activation [1] 170% | activation [10] 30% | activation [12] 66.8% | activation [15] 28.6%

CCn1c(=O)cc(OCC(=O)NCCCN2CC(C)CC(C)C2)c2ccccc21 (stereo not drawn)
active: activation [1] 80% | activation [2] 73% | activation [12] 17.3%
inactive: outcome [3] | outcome [4] | outcome [5] | outcome [6] | outcome [7] | outcome [8] | outcome [9] | outcome [10] | outcome [11] | outcome [13] | outcome [14] | outcome [15] | outcome [16]

Cn1c(CN2CCN(c3cccc(Cl)c3)CC2)nc2ccccc21
inactive: outcome [2] | outcome [3] | outcome [4] | outcome [5] | outcome [6] | outcome [7] | outcome [8] | outcome [9] | outcome [11] | outcome [12] | outcome [13] | outcome [14] | outcome [15] | outcome [16]
active: activation [1] 119% | activation [10] 49%

O=C(O)c1ccc(-c2ccc(/C=c3/sc4nc5ccccc5n4c3=O)o2)cc1Cl
active: potentiation [4] 10% | activation [10] 218% | potentiation, percent of control [11] 166% | activation [12] 46.3% | activation [15] 40.9%
inactive: outcome [1] | outcome [2] | outcome [3] | outcome [5] | outcome [6] | outcome [7] | outcome [8] | outcome [9] | outcome [13] | outcome [14] | outcome [16]

CCN1C(=O)c2cccc3c(S(=O)(=O)Nc4ccccc4OC)ccc1c23
inactive: outcome [1] | outcome [2] | outcome [3] | outcome [4] | outcome [5] | outcome [6] | outcome [7] | outcome [8] | outcome [9] | outcome [10] | outcome [11] | outcome [12] | outcome [13] | outcome [14] | outcome [15] | outcome [16]

CCCN(CCC)CCCNC(=O)C1CCC(CNS(=O)(=O)c2cccc3nsnc23)CC1 (stereo not drawn)
active: activation [1] 83% | activation [2] 52% | activation [12] 29.2%
inactive: outcome [3] | outcome [4] | outcome [5] | outcome [6] | outcome [7] | outcome [8] | outcome [9] | outcome [10] | outcome [11] | outcome [13] | outcome [14] | outcome [15] | outcome [16]

Cc1ccc(N2CCN(c3ccc(NCc4nc5ccccc5n4C)cc3)CC2)cc1
active: activation [1] 79%
inactive: outcome [2] | outcome [3] | outcome [4] | outcome [5] | outcome [6] | outcome [7] | outcome [8] | outcome [9] | outcome [10] | outcome [11] | outcome [12] | outcome [13] | outcome [14] | outcome [15] | outcome [16]

COc1cc(OC)cc(C(=O)NCCCN2CCN(CCCNC(=O)c3cc(OC)cc(OC)c3)CC2)c1
active: activation [1] 121% | activation [2] 94% | activation [10] 31.5% | activation [12] 30.4%
inactive: outcome [3] | outcome [4] | outcome [5] | outcome [6] | outcome [7] | outcome [8] | outcome [9] | outcome [11] | outcome [13] | outcome [14] | outcome [15] | outcome [16]

O=C(Nc1nnc(-c2ccccc2Cl)o1)c1nc2ccccc2s1
active: activation [1] 143% | activation [12] 91.4% | activation [15] 30.2%
inactive: outcome [2] | outcome [3] | outcome [4] | outcome [5] | outcome [6] | outcome [7] | outcome [8] | outcome [9] | outcome [10] | outcome [11] | outcome [13] | outcome [14] | outcome [16]

Cc1nc(/N=C(\N)NC(=O)NC2CCCCC2)nc2ccccc12
active: activation [1] 99% | activation [2] 66% | activation [12] 36.2%
inactive: outcome [3] | outcome [4] | outcome [5] | outcome [6] | outcome [7] | outcome [8] | outcome [9] | outcome [10] | outcome [11] | outcome [13] | outcome [14] | outcome [15] | outcome [16]

CCOC(=O)C1(CCOc2ccccc2)CCN(Cc2ccc(NC(C)=O)cc2)CC1
active: activation [1] 146% | activation [2] 68% | activation [10] 51%
inactive: outcome [3] | outcome [4] | outcome [5] | outcome [6] | outcome [7] | outcome [8] | outcome [9] | outcome [11] | outcome [12] | outcome [13] | outcome [14] | outcome [15] | outcome [16]

O=C(C1CCCN(Cc2ccncc2)C1)N1CCc2ccccc2C1 (stereo not drawn)
active: activation [1] 204% | activation [2] 149% | activation [10] 27.5% | activation [12] 84.2%
inactive: outcome [3] | outcome [4] | outcome [5] | outcome [6] | outcome [7] | outcome [8] | outcome [9] | outcome [11] | outcome [13] | outcome [14] | outcome [15] | outcome [16]

Cc1ccc(-n2cc(CNCCc3ncc(C)[nH]3)c(-c3ccc(F)cc3)n2)cc1
active: activation [1] 177% | activation [12] 14.9%
inactive: outcome [2] | outcome [3] | outcome [4] | outcome [5] | outcome [6] | outcome [7] | outcome [8] | outcome [9] | outcome [10] | outcome [11] | outcome [13] | outcome [14] | outcome [15] | outcome [16]

Reference: PubChem BioAssay
